# Results taken from PubChem BioAssay (EPA / NIEHS).
# Inconclusive results are not listed. Calls of active or inactive are those of the source. The calls were made as follows: active = hit-call score of the fitted dose curve at least 0.9, where 1 is the maximum; inconclusive = response in the unintended direction; inactive = score below 0.9.
# Test: TOX21_p53_BLA_p5_viability: Viability Assessment in the Tox21 HCT-116 p53 Agonism Beta-lactamase Assay, Phase 5 (AID 2283600)
# Method in brief: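 Compounds, pinned from DMSO at 217-fold dilution, were left on the cells for 16 h. The viability endpoint was ATP content measured by CellTiter-Glo luminescence, where falling signal reflects cytotoxicity.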
row,Compound,outcome
1,COC(=O)[C@H]1[C@H]2C[C@@H]3c4[nH]c5cc(OC)ccc5c4CCN3C[C@H]2C[C@@H](OC(=O)/C=C/c2cc(OC)c(OC)c(OC)c2)[C@@H]1OC,inactive
2,Cn1c(=O)c2[nH]c(Br)nc2n(C)c1=O,inactive
3,COC(=O)C1=C(C)NC(C)=C(C(=O)O[C@@H]2CCCN(Cc3ccccc3)C2)[C@@H]1c1cccc([N+](=O)[O-])c1,inactive
4,CC1(C)C(O)C(C)(C)C1O (stereo not drawn),inactive
5,CCN1CCN(c2cc3c(cc2F)c(=O)c(C(=O)O)cn3C2CC2)CC1,inactive
6,CC(C)(C)OC=O,inactive
7,CNCCS(=O)(=O)O,inactive
8,COc1ccc(C(=O)Nc2ccccc2)cc1[N+](=O)[O-],inactive
9,O=C(OOC(=O)c1ccccc1)c1ccccc1,inactive
10,COc1cc(OC)c(C(=O)CCCN2CCCC2)c(OC)c1,inactive
11,Cc1[nH]cnc1CN1CCc2c(c3ccccc3n2C)C1=O,inactive
12,CC12CCC(C(=O)C1=O)C2(C)C (stereo not drawn),inactive
13,c1cnccn1,inactive
14,COc1ccccc1OCC(O)COC(N)=O (stereo not drawn),inactive
15,CCC(=O)C=CC1C(C)=CCCC1(C)C (stereo not drawn),inactive
16,CCN[C@@H]1C[C@H](N)[C@@H](OC2OC(CN)=CCC2N)[C@H](O)[C@H]1O[C@H]1OC[C@](C)(O)[C@H](NC)[C@H]1O (stereo partly drawn),inactive
17,Nc1ccc2ccccc2c1S(=O)(=O)O,inactive
18,CC(C)Cc1ccc([C@@H](C)C(=O)NS(C)(=O)=O)cc1,inactive
19,Cc1cc(C)c(NC(=O)CN(CC(=O)O)CC(=O)O)c(C)c1Br,inactive
20,CCOC(=O)c1ccc(NC(=O)CN2CCCCC2)cc1,inactive
21,CCC(=O)OCC(=O)[C@@]1(OC(=O)CC)[C@H](C)C[C@H]2[C@H]3[C@H]([C@@H](O)C[C@@]21C)[C@@]1(C)C=CC(=O)C=C1C[C@H]3Cl,inactive
22,Nc1nc(-c2ccccc2)c(Br)c(=O)[nH]1,inactive
23,O=C(O)c1cccc(C(=O)O)c1C(=O)O,inactive
24,CCCCCCCCCCCCOC(=O)c1ccc(O)cc1,inactive
25,C[N+](C)(C)CCOC(N)=O,inactive
26,Cc1cc(O)cc2c1O[C@](C)(CCC[C@H](C)CCC[C@H](C)CCCC(C)C)CC2,inactive
27,N[C@H]1C(O)O[C@H](CO)[C@@H](O)[C@@H]1O (stereo partly drawn),inactive
28,C=C(C)C1CCC(C)(O)CC1 (stereo not drawn),inactive
